# Laboratory results reported in the supplement of paper PMC7595190.
# Where a name gives a salt, the structure may show the parent alone. A number with no mark means an inactive call.
# Test system: MV4-11
# Assay: CellTox Green cytotoxicity fluorescence relative to DMSO vehicle (fold of vehicle RFU); higher = more cell death (loss of membrane integrity), active = 2 or more
# Description: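 Paediatric AML cell lines (MV4-11, CMK, Kasumi-1; 4x10^4 cells/well, 96-well) treated with single compounds from the Selleckchem apoptosis library at 0.01, 0.1 and 1 µM. Cytotoxicity was read with CellTox Green (RFU, Ex 485/Em 520) at 24, 48 and 72 h and normalised to the 0.1% DMSO vehicle. Normalised RFU >= 2 was taken as a successful, cell-killing treatment.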
Compound,"CellTox Green cytotoxicity fluorescence (0.01 µM, 24 h)","CellTox Green cytotoxicity fluorescence (0.01 µM, 48 h)","CellTox Green cytotoxicity fluorescence (0.01 µM, 72 h)","CellTox Green cytotoxicity fluorescence (0.1 µM, 24 h)","CellTox Green cytotoxicity fluorescence (0.1 µM, 48 h)","CellTox Green cytotoxicity fluorescence (0.1 µM, 72 h)","CellTox Green cytotoxicity fluorescence (1 µM, 24 h)","CellTox Green cytotoxicity fluorescence (1 µM, 48 h)","CellTox Green cytotoxicity fluorescence (1 µM, 72 h)"
CC(=O)O/N=C1/C(c2c(O)[nH]c3cc(Br)ccc23)=Nc2ccccc21 [BIO-acetoxime],1.7,1.57,1.56,1.03,1.11,1.17,1.02,1.2,1.36
COc1c/c(=C2\C=c3ccccc3=N2)[nH]/c1=C\c1[nH]c(C)cc1C [Obatoclax Mesylate],0.935,0.93,0.916,0.96,0.997,1.02,1.21,1.78,2.14 (active)
CN(C)CCCCC(=O)Nc1ccc(NC(=S)NC(=O)c2ccc(C(C)(C)C)cc2)cc1 [Tenovin-6],1,0.993,0.989,0.986,0.964,0.952,1.02,1.02,1.05
Cc1c(C(=O)Nc2ccc(Oc3ccnc4[nH]cc(-c5ccccc5)c34)c(F)c2)c(=O)n(-c2ccc(F)cc2)n1C,1.01,1.03,1.06,1.05,1.23,1.41,1.03,1.24,1.49
CCC(CC)n1ccc2c(C(=O)NCc3c(C)cc(C)[nH]c3=O)cc(C#N)cc21,0.856,0.857,0.869,–,–,–,–,–,–
CN(C)CC[C@H](CSc1ccccc1)Nc1ccc(S(=O)(=O)NC(=O)c2ccc(N3CCN(Cc4ccccc4-c4ccc(Cl)cc4)CC3)cc2)cc1[N+](=O)[O-],0.961,1.15,1.31,1.08,1.59,1.88,1.27,2.34 (active),2.59 (active)
